Reference: PubChem BioAssay (Tox21)
Results filed as inconclusive are left out. Unmarked numbers belong to inactive results. Active and inactive are the calls of the source. Calls follow the shape of the dose curve; as a rule, active = well fitted cell-killing curve with a large enough effect in the repeat runs; inconclusive = weak or mixed curves, or effect the other way; inactive = flat fitted curve, though single readings scatter. Where a SMILES comes first, the peptide text is derived from it. [ ]: non-standard residue; d: D form. pGlu = O=C1CC[C@@H](C(=O)O)N1

Assay: qHTS RealTime-Glo MT Cell Viability Assay in HEK293 cells - 0 hour (AID 1224880); also: nearly all actives have a fitted effect of over 45% in size; as to activity change, negative = cytotoxicity: top concentration of the series differs between compounds
Details: RealTime-Glo luminescence; series mostly up to 76.8 µM; activity change, negative = cytotoxicity: at the top concentration
Method in brief: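 Measured as luminescence from the same continuously cultured HEK293 wells at successive time points (0, 8, 16, 24, 32, 40 h) after compound addition. Reagent present from seeding; dosing at 5 h; incubation 37 C.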
% is scaled to controls: 0 for no effect and ±100 for the full control effect; potency is read from the fitted curve at half-maximal effect.

SMILES	activity change, negative = cytotoxicity	Potency
O=S(=O)(O)c1cc(O)c(O)c(S(=O)(=O)O)c1	-16.2%	
CCC1C(=O)OCC1Cc1cncn1C (stereo unspecified)	-3.86% [at 35.3 µM]	
C[C@H]1[C@H](NC(=O)/C(=N/OC(C)(C)C(=O)O)c2csc(N)n2)C(=O)N1S(=O)(=O)O (stereo in doubt)	1.75% [at 35.3 µM]	
Nc1ccn([C@@H]2O[C@H](CO)[C@@H](O)C2O)c(=O)n1 (stereo partly specified)	2.69%	
O=S(=O)(O)c1cccc(S(=O)(=O)O)c1	6.29%	
CCN[C@H]1C[C@H](C)S(=O)(=O)c2sc(S(N)(=O)=O)cc21	-0.188% [at 35.3 µM]	
NCCCC(N)(C(=O)O)C(F)F (stereo unspecified)	2.21% [at 35.3 µM]	
CC(C)NNC(=O)c1ccncc1	0.954% [at 35.3 µM]	
NCCCC[C@H](N[C@@H](CCc1ccccc1)C(=O)O)C(=O)N1CCC[C@H]1C(=O)O	-1.63% [at 35.3 µM]	
CN(C)C(=O)Oc1cccc([N+](C)(C)C)c1	-2.01% [at 35.3 µM]	
COC(=O)C1=C(C)NC(C)=C(C(=O)OC(C)C)C1c1cccc2nonc12 (stereo unspecified)		1690 nM (active)
CCCCCCCCCCCCCCC(=O)O	5.16%	
CN1CCC(=C2c3ccccc3CCc3cccnc32)CC1	2.71% [at 35.3 µM]	
CCOc1ccccc1OCC	2.87%	
CCCc1ncc(C[n+]2ccccc2C)c(N)n1	-0.804% [at 35.3 µM]	
CCOC(=O)c1cnc2c(cnn2CC)c1NN=C(C)C	2.69% [at 35.3 µM]	

SMILES	activity change, negative = cytotoxicity	Potency
CC(C(=O)O)c1cccc(Oc2ccccc2)c1 (stereo unspecified)	-12% [at 35.3 µM]	
CCNC(=O)[C@@H]1CCCN1C(=O)[C@H](CCCN=C(N)N)NC(=O)[C@H](CC(C)C)NC(=O)CNC(=O)[C@H](Cc1ccc(O)cc1)NC(=O)[C@H](CO)NC(=O)[C@H](Cc1c[nH]c2ccccc12)NC(=O)[C@H](Cc1cnc[nH]1)NC(=O)[C@@H]1CCC(=O)N1 ([pGlu]HWSYGLRP-NHEt)	-16.7% [at 35.3 µM]	
CC[N+](C)(CC)CCOC(=O)C1c2ccccc2Oc2ccccc21	0.0234% [at 35.3 µM]	
C[C@H]1C[C@H]2[C@@H]3CCC4=CC(=O)C=C[C@]4(C)[C@H]3C(=O)C[C@]2(C)[C@@]1(O)C(=O)CO	-0.188% [at 35.3 µM]	
CCC(C)(CN(C)C)OC(=O)c1ccccc1 (stereo unspecified)	24.4% [at 35.3 µM]	
CN1CCN(c2cc3c(nn2)Oc2ccccc2N3C)CC1	-0.369% [at 15.8 µM]	
OCCCCCO	-2.47%	
C[N+](C)(C)CCCCCCCCCC[N+](C)(C)C	6.48% [at 35.3 µM]	
CCOCC(C)O (stereo unspecified)	-15.8%	
CC[N+](CC)(CC)CCOc1cccc(OCC[N+](CC)(CC)CC)c1OCC[N+](CC)(CC)CC	-3.83% [at 35.3 µM]	
CCCCN1C=CN(C)C1	0.0716% [at 15.8 µM]	
COc1cc(-c2ccc(=O)[nH]n2)ccc1OC(F)F	-4.1% [at 35.3 µM]	
C=CCCC(=O)O	8.29%	
CC(C#N)(CCC(=O)O)N=NC(C)(C#N)CCC(=O)O (stereo unspecified)	10.1%	
CN(C)CCCCCCN(C)C	-5.36%	
